GPT2 inhibitor: blocks human glutamate pyruvate transaminase 2; Recombinant GPT2, coupled pyruvate oxidase/HRP Amplex Red fluorescence; 100,000 compounds, 0.25% hits; Potency, µM (series often up to 57.7 µM), actives largely listed as inhibitors; AID 1671188; Q8TD30; note: nearly all actives have a fitted effect of over 60% in size
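Fluorescence read-out: pyruvate from GPT2 turnover coupled to pyruvate oxidase, HRP and Amplex Red (0.2mM ThPP, 0.2U/mL PO and HRP, 50uM Amplex final). Substrates 250uM a-KG, 2mM L-alanine; enzyme 10ng/uL; 30 min RT.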
3T3 cytotox: cytotoxic compounds in NIH 3T3 cells. NIH 3T3 viability, CellTiter-Glo ATP luminescence, 48-72 h. Potency, µM (top dose mostly 96.7 µM), usual class: inhibitors. 94,000 compounds, 4.3% hits; note: nearly all actives have a fitted effect of over 55% in size
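NIH 3T3 cells at 400 cells/well received 23 nL of compound by pintool and were incubated 48 or 72 h at 37 °C. Viability was read as ATP-coupled CellTiter-Glo luminescence.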
Luciferase inh: blocks purified firefly luciferase enzyme activity; purified P. pyralis luciferase, luminescence, biochemical; 76,000 compounds, 2.5% hits; Potency, µM (highest dose often 115 µM), hits mostly inhibitors; P08659; note: nearly all actives have a fitted effect of over 65% in size
Target sequence (P08659 whole entry, looked up): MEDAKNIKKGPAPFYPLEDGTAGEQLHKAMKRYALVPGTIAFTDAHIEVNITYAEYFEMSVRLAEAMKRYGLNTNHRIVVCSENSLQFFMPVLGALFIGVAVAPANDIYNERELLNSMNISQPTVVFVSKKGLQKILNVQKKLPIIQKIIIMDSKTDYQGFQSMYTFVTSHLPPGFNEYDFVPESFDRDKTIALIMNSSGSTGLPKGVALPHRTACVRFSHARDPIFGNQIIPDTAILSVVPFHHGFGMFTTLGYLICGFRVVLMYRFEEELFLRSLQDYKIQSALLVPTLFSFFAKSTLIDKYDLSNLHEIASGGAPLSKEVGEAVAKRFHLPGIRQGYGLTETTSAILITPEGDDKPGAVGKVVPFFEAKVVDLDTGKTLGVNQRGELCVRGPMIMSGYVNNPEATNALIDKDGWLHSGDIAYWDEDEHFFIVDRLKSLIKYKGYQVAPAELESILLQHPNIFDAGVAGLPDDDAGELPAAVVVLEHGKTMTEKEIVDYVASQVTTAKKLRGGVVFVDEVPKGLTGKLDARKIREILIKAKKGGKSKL
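FLuc 10nM, D-luciferin 10uM, ATP 10uM, Mg acetate 10mM, Tris acetate pH 7.5, Tween/BSA; cpd qHTS; enzyme added last; CCD luminescence.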
hNpr1 antagonist: antagonists of human natriuretic peptide receptor Npr1; P16066; HEK293 hNpr1 GloSensor cGMP, ANP-stimulated luminescence; 76,000 compounds, 1.6% hits; Potency, µM (series often up to 46.3 µM), hits mostly inhibitors; AID 1347048; calls by dose curve; note: nearly all actives have a fitted effect of over 60% in size
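HEK293 cells stably expressing human Npr1 and cGMP GloSensor pGS-40F, loaded 2 h with 2% GloSensor reagent, given compound 30 min at room temperature. Luminescence read before and 20 min after 0.1 nM hNppA.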
HEK293 tox: kills HEK 293 cells. HEK 293 viability, ATP luminescence (CellTiter-Glo), 48-72 h. 94,000 compounds, 6.6% hits. AID 1345083. Potency, µM (series often up to 115 µM), actives largely listed as inhibitors; note: nearly all actives have a fitted effect of over 60% in size
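CellTiter-Glo luminescence (cellular ATP) was read after 48 or 72 hr of compound exposure at 37 degree Celsius. Cells were HEK 293 plated at 250 cells/well.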
Hits are given with their value; - = inactive; ? = inconclusive; . = no result shown; [ ] = another dose, or the depositor's remark. Hits are enriched below; roughly 10% of the tested compounds scored in any of these assays. Unless noted, calls come from the whole dose curve; as a rule, active = well fitted curve in the direction sought with a large enough effect; inconclusive = small, poorly fitted or top-dose-only effect, or another doubt; inactive = no such curve, though single readings can be large; an effect the other way counts as inactive or inconclusive.

SMILES	GPT2 inhibitor	3T3 cytotox	Luciferase inh	hNpr1 antagonist	HEK293 tox
COCCCNC(=O)C1COC2(CCCCC2)N1C(=O)c1c(OC)cccc1OC (stereo not given)	-	-	-	-	-
CC(=O)Nc1nc2c(Oc3cc(-c4ccc(C(F)(F)F)cc4)ncn3)cccc2s1	-	.	.	.	.
COc1cccc(N2C(=O)NC(=NC3CCCC3)C23CCN(Cc2ccccc2)C3)c1 (stereo not given)	-	?	.	.	89µM
Cn1ncc2c(C(=O)NCc3ccc(C(F)(F)F)cc3)cc(-c3ccccc3F)nc21	.	?	.	.	32µM
Cc1cccc(C(=O)N2CCC(Cc3nc(-c4cnccn4)no3)CC2)c1	-	-	-	-	-
COc1ccc(C(=O)N2Cc3ccccc3CC23CCCN(C(=O)CCCN)C3)cc1 (stereo not given)	-	-	.	.	-
COc1ccc(-c2ccc3ncc(Nc4cccc(O)c4)n3n2)cc1OC	-	?	-	-	63.1µM
c1ccc(CC2=NOC3(CCN(Cc4c[nH]c5ccccc45)CC3)C2)cc1	-	32µM	.	.	50µM
O=C(NCc1csc(-c2cnccn2)n1)C1NCCc2[nH]cnc21 (stereo not given)	-	-	-	-	-
O=C(Nc1ccc2c(c1)OCCO2)N1CCCC(Cn2c(C3CC3)nc3cccnc32)C1 (stereo not given)	-	-	-	-	-
Cc1cc(Cn2cc3c4c(cccc42)[C@H](CC(C)C)N[C@H](C(=O)NCc2nccs2)C3)no1	-	?	-	-	22µM
Cc1nn2c(c1-c1ccccc1OCc1ccccc1)N(Cc1cccnc1)CCC2	-	?	-	-	63µM
CCOc1ccc(Cl)cc1CN(C)c1cc(C2CC(O)C2)nc(N)n1 (stereo not given)	-	32µM	-	?	40µM
Cn1nccc1-c1ccc2ncn(-c3ccc(F)cc3F)c(=O)c2n1	-	?	-	-	63µM
COc1cccc(CNC(=O)c2ccc3nnc(-c4cc(C(F)(F)F)cc(C(F)(F)F)c4)n3c2)c1	-	?	.	.	?
COc1ccc(C(=O)N[C@@H]2CN(Cc3ccncc3)C[C@H]2CN(C)C)c(OC)c1	-	-	-	-	?
Cc1cc(C(=O)N2C[C@@H](CO)[C@H](c3ccccn3)C2)n(C)n1	-	-	-	-	-
Cn1cc(-c2ccnc(N3CCOCC3)c2)c2nc(COc3ccc(Cl)cc3)cn2c1=O	-	28µM	?	?	?
O=C(Nc1cccc2ccccc12)O[C@@H]1CO[C@H]2[C@@H]1OC[C@@H]2NC(=S)Nc1ccc(Cl)cc1	-	?	-	-	40µM
COc1ccc2nc([C@H]3CCN(Cc4ccccc4F)C3)[nH]c2c1	-	?	-	-	?
COc1ccc(C)cc1-c1ccc(COc2ccc3c(cnn3CCC(=O)O)c2)cc1	-	-	-	-	?
Cc1noc(C)c1CN1C[C@@H]2[C@H](C1)N(CCOc1ccccc1)C(=O)C(C)(C)[S+]2(=O)[O-]	-	16µM	-	-	-
CN(C)[C@@H]1CN(C(=O)c2nccn2C)CC[C@@H]1CO	-	-	?	-	-
CC(C)CCN1CCC(N2CCN(C(=O)c3cc(F)ccc3F)CC2)C1=O (stereo not given)	-	-	-	-	-
Cc1ccc(NC(=O)N2CCCC(Cn3c(C4CC4)nc4cccnc43)C2)cc1 (stereo not given)	-	?	-	-	-
SMILES	GPT2 inhibitor	3T3 cytotox	Luciferase inh	hNpr1 antagonist	HEK293 tox
CCC1Oc2ccc(NC(=O)Cc3ccccc3)cc2CN(Cc2cccc(OC)c2)C1=O (stereo not given)	-	?	-	-	?
COc1cc(F)ccc1-c1cn(C)c(=O)n2cc(CN3CCOCC3)nc12	-	112µM	-	-	-
O=C1COc2ccc(Nc3ccccc3F)nc2CN1Cc1ccc(F)cc1	-	?	-	-	79µM
Cc1cccc(NC(=O)NCC2Cn3cccc3C(=O)N2C)c1 (stereo not given)	-	-	-	-	-
Cc1ccc(C(=O)N2CCC(C(=O)N3CCCC(c4nc5ncccc5[nH]4)C3)CC2)cc1 (stereo not given)	-	-	.	.	-
Cc1cc(F)ccc1OC1CN(C(=O)c2ccccn2)C1	?	?	50.1µM	-	?
C[C@@H]1CN(C(=O)Cc2cccnc2)C[C@H]1c1nc(-c2ccncc2)no1	-	-	-	-	-
OCC1CN(C2CCC2)CC12CCN(Cc1ccc(F)cc1)CC2 (stereo not given)	-	?	-	-	45µM
CCc1cccc2c(C(CC(=O)NCCc3ccccc3)c3ccc(OC)c(OC)c3)c[nH]c12 (stereo not given)	-	?	?	-	?
Cc1ccc(C2=NC3(CCN(C(=O)c4ccccc4Cl)CC3)ON2)cc1	-	-	31.6µM	?	-
O=C(NC1CCCC1)N1CCC(OCc2ccccc2)C1 (stereo not given)	-	-	.	.	-
FC(F)(F)c1ccc2c(c1)nc1n2[C@@H](CNCc2c[nH]c3ccccc23)COC1	-	?	-	-	89µM
COc1ccc(NC(=O)c2ccc3c(c2)C2(CCCN(C)C2)CN3Cc2cccnc2)cc1 (stereo not given)	-	32µM	-	-	-
COc1ccc(C(=O)NC2CCN(Cc3cccc(-c4cccc(C)c4)c3)CC2)cc1	-	?	.	.	35µM
CC1(c2ccccc2)N(Cc2cccnc2)C(=O)OC12CCN(C(=O)c1ccccc1)CC2 (stereo not given)	-	?	-	-	-
CC(=O)Nc1ccc(-c2ccc(=O)n3c2[C@@H]2C[C@@H](CN(S(=O)(=O)c4ccc(Cl)cc4)C2)C3)cc1	-	-	-	-	14µM
Cc1ccccc1N(C)C1CN([S+](=O)([O-])c2cccs2)C1	-	?	-	-	79µM
Cc1cccc(CNC(=O)C2CCN(C(=O)c3ncn4c3COC(c3ccc(F)cc3)C4)CC2)c1 (stereo not given)	-	-	44.7µM	-	-
Cc1cc(C)cc(-c2ccc(CN3CCCC(NC(=O)c4ccc(C(F)(F)F)cc4)C3)cc2)c1 (stereo not given)	-	-	.	.	-
Oc1ccc(CN2CC(CNc3ccccc3)C3(C2)CN(c2ccccc2)C3)cc1 (stereo not given)	-	25µM	-	-	40µM
COC(=O)[C@@H]1Cc2ncn(C)c2CN1C(=O)c1ccccc1	-	-	-	-	-
COc1cccc(-c2cccc(C(=O)N3CCCC3C(=O)NCc3cccs3)c2)c1 (stereo not given)	-	-	.	.	?
COCCNC(=O)C1CCN(c2nc3ncccc3o2)CC1	-	-	.	.	-
CCOC(=O)c1ccc(NC2CCCCC2)c(N)c1	3.5µM	.	.	.	.
Cc1ccccc1N(C)C1CN(Cc2cccnc2)C1	-	-	.	.	?

Screening results as filed in PubChem.
